Data as given in the supplement of paper PMC12636033.
± gives the standard deviation of the averaged measurements. Over roughly 33,000 sequences, “E-score (rank enrichment, -0.5 to 0.5)” has its median near -0.0043; the highest 2% begin near 0.24. Only a selection was taken, and the highest values are over-represented in it overall.

System: 2Sp-muMax20 (muMax20 with two 2,6-bis(methyl)pyridine Cys staples)
Experiment: PBM 8-mer E-score (E-score (rank enrichment, -0.5 to 0.5)); higher = stronger preferential binding
Method: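 Protein binding microarray (universal PBM chip covering all 10-mers in fixed probe flanks) with chemically synthesized human Max(13-93) bHLH-LZ analogs (not full-length Max) bearing noncanonical residues (hArg, Tha, Aib, Nle at 65) and aromatic Cys staples. Read-out per 8-mer (and its reverse complement): E-score (rank-based enrichment, -0.5 to 0.5) and Z-score of median probe intensity.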

Sequence	PBM 8-mer E-score
ATGCGCAT	0.335 ± 0.061
GATCACAC	0.153 ± 0.019
AAAATGCC	-0.0688 ± 0.037
CTGTATAA	0.19 ± 0.035
ATATCAGC	0.0631 ± 0.073
AATATGGC	0.302 ± 0.044
ACCTCGGA	-0.233 ± 0.0065
CGCTCCCC	-0.1001 ± 0.00055
CATACTAG	0.243 ± 0.0018
CCTCCCCC	-0.0661 ± 0.021
TACACTCA	0.0543 ± 0.059
GATACGGC	-0.079 ± 0.018
TACATATA	0.262 ± 0.09
CCAGACCC	-0.142 ± 0.016
AATTCTTC	0.0644 ± 0.062
ATTCCAGA	0.0163 ± 0.071
GAGGCCTA	-0.184 ± 0.066
GTTAACAA	0.239 ± 0.026
GTATTAAA	0.134 ± 0.014
AATAATGT	0.241 ± 0.044
AAAAATAG	0.122 ± 0.058
ACACCCCA	0.208 ± 0.015
CAATGGCG	0.02 ± 0.0014
AACACTCC	-0.151 ± 0.012
ATCTCTGA	-0.0124 ± 0.14

Sequence	PBM 8-mer E-score
GACCCATC	-0.0849 ± 0.083
TGCCGTAA	-0.113 ± 0.098
ACCGCCCT	-0.0858 ± 0.06
ACTGATTA	0.0334 ± 0.067
ATAATTAG	0.289 ± 0.006
GGCCCCAC	0.0799 ± 0.062
ACATGTCC	0.151 ± 0.033
AGTAACAG	0.09 ± 0.031
AAGAATCA	0.116 ± 0.04
CTTTCCGA	-0.294 ± 0.038
CATAGTAA	0.159 ± 0.099
CATGTGGA	0.16 ± 0.0062
GTAATTAA	0.123 ± 0.033
ATCCCAAA	0.0771 ± 0.056
TGCGCGCA	0.1734 ± 0.0016
CGTATCTA	0.000215 ± 0.053
GACACTCA	-0.155 ± 0.12
CCATGTGA	0.268 ± 0.087
ATTAGAAG	0.138 ± 0.075
CTTCTTAA	0.126 ± 0.15
AATCTCAC	-0.00554 ± 0.028
ACACGTGT	0.421 ± 0.015
AAGGCGCC	0.175 ± 0.087
AACTTACC	-0.00702 ± 0.031
TTACATAA	0.259 ± 0.0094

Sequence	PBM 8-mer E-score
GACCCCAC	0.131 ± 0.021
GACCCACC	0.106 ± 0.043
GCCGCCCA	-0.111 ± 0.053
TCACGTAA	-0.0172 ± 0.028
ATATGGGG	0.239 ± 0.024
CGACTGGC	-0.148 ± 0.052
CGAAGTGC	0.0928 ± 0.034
ATATGTGA	0.311 ± 0.022
TAGGTCCA	-0.13 ± 0.058
AATAATGG	0.126 ± 0.043
ACGCACGC	0.157 ± 0.12
ATGGGGGA	-0.0138 ± 0.082
CTGGGATA	-0.0899 ± 0.077
CTATAGTC	0.0602 ± 0.045
GGTATACA	0.145 ± 0.029
AAGGCCGT	0.284 ± 0.012
ACTATATA	0.254 ± 0.018
ACATGCAG	0.0533 ± 0.012
CCCCAGTC	0.0489 ± 0.031
ACCTCCCC	0.0632 ± 0.019
GCATTACC	-0.136 ± 0.01
ACGAGATG	-0.00212 ± 0.067
ATATCATG	0.147 ± 0.035
CACCTTTA	-0.0135 ± 0.041
ACTCTCTA	0.158 ± 0.0044

Sequence	PBM 8-mer E-score
GAACATAA	0.0635 ± 0.079
AACCACGC	0.0757 ± 0.035
CAAATGAC	-0.036 ± 0.036
GTCCTTGA	-0.198 ± 0.017
GACGTGGA	0.055 ± 0.0074
AGAATGCA	0.0925 ± 0.055
ACACATAA	0.24 ± 0.037
GCAACCGA	-0.233 ± 0.078
AGGCTAGA	-0.144 ± 0.033
AGTATATC	-0.0248 ± 0.067
CAGCAACG	-0.129 ± 0.075
CAACCAAC	-0.132 ± 0.022
ATGGGGCA	0.11 ± 0.12
ACGTGTGA	0.113 ± 0.061
AGGATGGC	-0.0191 ± 0.078
CAGGATCC	0.0142 ± 0.1
ACAATACT	0.204 ± 0.069
GACCCGCC	0.106 ± 0.0061
GTTATAAC	0.16 ± 0.047
CAAACGGC	-0.18938 ± 4.9e-05
AATTAATG	0.215 ± 0.028
GCGCCTCC	0.111 ± 0.079
AATTTATC	0.105 ± 0.038
ATAACTTC	0.0494 ± 0.033
ACGTGATA	0.222 ± 0.02

Sequence	PBM 8-mer E-score
ACCAATAT	0.258 ± 0.045
TAGGATAA	0.0706 ± 0.063
ATATGACA	0.25 ± 0.012
AAATCGTG	0.0374 ± 0.006
ATTGTACA	0.26 ± 0.016
CTATGTGA	0.148 ± 0.044
GCTATGCC	-0.00318 ± 0.017
CGCGCGCC	0.243 ± 0.006
AAAAATAA	0.0898 ± 0.087
AGTCATAA	0.037 ± 0.035
GTTTCAAA	0.073 ± 0.063
CGCCTAGA	-0.246 ± 0.079
TATGGGGA	0.283 ± 0.028
CACATTAC	0.2476 ± 0.0022
GTTTACGA	0.242 ± 0.027
CGTATACC	-0.132 ± 0.077
CTTGATTA	0.0552 ± 0.1
AAGCATGC	0.309 ± 0.047
TTATATAA	0.282 ± 0.044
AGTGGAAA	0.185 ± 0.0052
CGAATTGA	0.141 ± 0.014
ATTGTACC	0.0323 ± 0.019
CTGGCAAG	-0.0269 ± 0.07
ATAATGTA	0.261 ± 0.054
ATATTTAA	0.334 ± 0.019

Sequence	PBM 8-mer E-score
GTATTGAA	0.132 ± 0.089
ATTTGGGG	0.253 ± 0.052
ATACCATA	0.249 ± 0.041
AATGCGCA	0.229 ± 0.021
TAAACGAA	0.143 ± 0.00096
CCAGCAGG	-0.054 ± 0.077
AACAAATA	0.212 ± 0.063
AGCCCGTA	-0.23 ± 0.063
AAAAATTA	0.116 ± 0.052
ATTAAGGC	0.0884 ± 0.038
ATAATGTC	0.0928 ± 0.013
CACGACGG	0.0169 ± 0.013
AGCATGCT	0.332 ± 0.036
CACTATAG	0.243 ± 0.038
AAGTCGAC	0.0839 ± 0.081
AATGTATC	0.151 ± 0.022
GGTTGCAA	0.0477 ± 0.016
AATTATGC	0.202 ± 0.025
ATATCAGG	0.239 ± 0.032
CTAAAGCA	0.0725 ± 0.028
TAGCGCTA	-0.00743 ± 0.0017
TTATTGAA	0.3 ± 0.049
ACGTCCCG	-0.326 ± 0.046
CGGTGGGA	-0.0291 ± 0.0059
AAAGTACC	0.17 ± 0.02

Sequence	PBM 8-mer E-score
GACACCGA	-0.215 ± 0.025
CAATATTA	0.19 ± 0.058
AATGTGGC	0.124 ± 0.005
ATGACAAC	0.0122 ± 0.037
CATTTTAA	0.167 ± 0.029
GTATTCTA	0.134 ± 0.021
ATTATGCC	0.128 ± 0.012
CTTTCCCA	-0.0651 ± 0.061
AATACGCA	0.286 ± 0.0084
AATGAATC	-0.0131 ± 0.0047
AGCCCATA	0.238 ± 0.035
CGTTGTGA	-0.116 ± 0.13
ACAATAAA	0.256 ± 0.012
ATGCGTTA	0.243 ± 0.018
CTACCCCA	0.283 ± 0.011
ATAATACC	0.209 ± 0.033
CGTAACGA	0.0392 ± 0.11
AATGCTTC	0.126 ± 0.0042
GTATGACA	0.158 ± 0.0027
AGACTGTC	-0.179 ± 0.036
AAAATTAG	0.129 ± 0.0083
GCCTTCTA	0.0133 ± 0.025
CAAGCTTA	-0.00639 ± 0.037
AAAAGGCC	0.3 ± 0.0042
